# Source: the supplement of paper PMC10849652
# Of roughly 7,900 targets only a part is listed; those with a hit were picked by preference. About 0.6% of all pairs of compound and target were hits. Unmarked numbers belong to inactive results.
# Legend:
# Assay in all cases: log2 fold change, soluble protein after heating vs DMSO (PISA); higher = thermal stabilisation; K562 cells, 10 uM, 30 min; active = over 0.2 and 3.5 SD of the protein, either way, in both replicates (recomputed)
# IRAK-1-4 Inhibitor I = compound: C1COCCN1CCN2C3=CC=CC=C3N=C2NC(=O)C4=CC(=CC=C4)[N+](=O)[O-] [IRAK-1-4 Inhibitor I]
# How it was run: (§1)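 K562 cells at 2×10^6 cells/mL were treated with 10 μM compound for 30 min. Aliquots were heated for 3 min across 48°C-58°C, pooled, and extracted in PBS with 0.5% NP-40 at 4°C; soluble protein was the supernatant after 21,000xg for 90 min. Soluble protein was quantified by TMTpro 16plex LC-MS/MS with channel sums equalised, and reported as log2 fold change in thermal stability against DMSO controls, with values from duplicates.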
# ibrutinib = compound: C=CC(=O)N1CCC[C@@H](n2nc(-c3ccc(Oc4ccccc4)cc3)c3c(N)ncnc32)C1 [ibrutinib]
# How it was run: as §1
# [1] = compound: CC(=O)c1cnc2ccc(-c3cc(Cl)c(O)c(Cl)c3)nc2c1N[C@H]1CC[C@H](CN(C)C)CC1
# How it was run: as §1
# ralimetinib = compound: CC(C)(C)Cn1c(N)nc2ccc(-c3[nH]c(C(C)(C)C)nc3-c3ccc(F)cc3)nc21 [ralimetinib]
# How it was run: as §1
# [2] = compound: CC(C)(O)CC(=O)NCCn1ccc2ncnc(Nc3ccc(Oc4cccc(C(F)(F)F)c4)c(Cl)c3)c21
# How it was run: as §1
# [3] = compound: CC(C)C1=C2N=C(C=C(N2N=C1)NCC3=CC=CC=C3)NCCCCCCN
# How it was run: as §1
# [4] = compound: CC(C)C[C@@H](C=O)NC(=O)[C@H](CC(C)C)NC(=O)[C@H](CC(C)C)NC(=O)OCc1ccccc1
# How it was run: as §1
# pinometostat = compound: CC(C)N(C[C@H]1O[C@@H](n2cnc3c(N)ncnc32)[C@H](O)[C@@H]1O)[C@H]1C[C@@H](CCc2nc3cc(C(C)(C)C)ccc3[nH]2)C1 [pinometostat]
# How it was run: as §1
# [5] = compound: CC1=C(C(CC(=O)N1)C2=CC=C(C=C2)C(F)(F)F)C(=O)NC3=C(C=C4C(=C3)C=NN4)F
# How it was run: as §1
# [6] = compound: CC1=C(C2=C(C=C1)C(=O)C3=CC=CC=C3N2CCCN)C
# How it was run: as §1
# UniProt Q86YH6, sequence (Q86YH6 whole entry, looked up): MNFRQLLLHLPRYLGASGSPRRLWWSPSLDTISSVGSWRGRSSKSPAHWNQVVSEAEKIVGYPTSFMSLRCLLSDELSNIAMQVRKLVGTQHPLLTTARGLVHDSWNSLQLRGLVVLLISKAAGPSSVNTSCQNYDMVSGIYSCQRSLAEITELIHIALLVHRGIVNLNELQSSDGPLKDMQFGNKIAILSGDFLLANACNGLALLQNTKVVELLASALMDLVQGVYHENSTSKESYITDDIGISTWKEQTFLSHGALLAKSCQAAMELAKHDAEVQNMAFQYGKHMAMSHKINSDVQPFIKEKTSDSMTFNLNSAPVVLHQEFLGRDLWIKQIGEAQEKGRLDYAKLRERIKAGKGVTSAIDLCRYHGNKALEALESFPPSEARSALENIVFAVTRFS
# UniProt Q13131, sequence (Q13131 whole entry, looked up): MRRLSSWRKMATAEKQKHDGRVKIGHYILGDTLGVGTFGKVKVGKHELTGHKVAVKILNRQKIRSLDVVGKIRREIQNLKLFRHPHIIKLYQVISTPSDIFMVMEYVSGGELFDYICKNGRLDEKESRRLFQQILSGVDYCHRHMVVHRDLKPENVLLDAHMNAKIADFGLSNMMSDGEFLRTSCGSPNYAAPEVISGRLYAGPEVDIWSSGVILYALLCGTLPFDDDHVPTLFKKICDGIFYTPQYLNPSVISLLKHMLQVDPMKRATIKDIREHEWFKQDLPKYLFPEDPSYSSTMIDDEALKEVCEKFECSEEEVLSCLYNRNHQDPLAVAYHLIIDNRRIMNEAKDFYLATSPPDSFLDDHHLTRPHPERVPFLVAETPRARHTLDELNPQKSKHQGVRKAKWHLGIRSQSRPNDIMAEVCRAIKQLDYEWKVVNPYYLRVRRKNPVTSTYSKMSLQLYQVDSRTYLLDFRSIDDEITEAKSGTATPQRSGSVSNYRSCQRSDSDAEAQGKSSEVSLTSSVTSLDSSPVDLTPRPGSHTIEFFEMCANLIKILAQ
# UniProt Q99460, sequence (Q99460 whole entry, looked up): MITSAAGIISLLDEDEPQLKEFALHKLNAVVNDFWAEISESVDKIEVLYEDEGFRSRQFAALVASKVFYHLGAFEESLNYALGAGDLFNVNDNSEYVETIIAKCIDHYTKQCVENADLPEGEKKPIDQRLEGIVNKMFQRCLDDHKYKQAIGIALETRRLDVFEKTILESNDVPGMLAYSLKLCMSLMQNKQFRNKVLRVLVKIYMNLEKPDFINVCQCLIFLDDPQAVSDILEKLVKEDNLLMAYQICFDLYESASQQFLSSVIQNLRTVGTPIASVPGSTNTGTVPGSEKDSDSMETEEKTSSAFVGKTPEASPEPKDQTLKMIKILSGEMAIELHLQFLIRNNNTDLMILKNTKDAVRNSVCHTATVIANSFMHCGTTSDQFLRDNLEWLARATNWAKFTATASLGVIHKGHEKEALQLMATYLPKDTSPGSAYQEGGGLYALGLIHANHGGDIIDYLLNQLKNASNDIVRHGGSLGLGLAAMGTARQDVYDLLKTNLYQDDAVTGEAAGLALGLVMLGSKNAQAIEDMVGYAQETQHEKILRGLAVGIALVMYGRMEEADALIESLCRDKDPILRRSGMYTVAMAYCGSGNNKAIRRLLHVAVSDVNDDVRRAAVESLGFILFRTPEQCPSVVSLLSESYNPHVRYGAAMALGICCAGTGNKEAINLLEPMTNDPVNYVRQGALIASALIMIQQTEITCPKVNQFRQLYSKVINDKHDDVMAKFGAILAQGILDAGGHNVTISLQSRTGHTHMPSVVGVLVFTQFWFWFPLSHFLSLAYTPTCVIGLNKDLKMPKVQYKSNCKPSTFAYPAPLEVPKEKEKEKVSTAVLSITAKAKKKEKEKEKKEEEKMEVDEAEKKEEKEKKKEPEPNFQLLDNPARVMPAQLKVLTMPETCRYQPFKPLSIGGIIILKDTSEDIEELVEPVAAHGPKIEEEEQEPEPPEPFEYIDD
# UniProt P28340, sequence (P28340 whole entry, looked up): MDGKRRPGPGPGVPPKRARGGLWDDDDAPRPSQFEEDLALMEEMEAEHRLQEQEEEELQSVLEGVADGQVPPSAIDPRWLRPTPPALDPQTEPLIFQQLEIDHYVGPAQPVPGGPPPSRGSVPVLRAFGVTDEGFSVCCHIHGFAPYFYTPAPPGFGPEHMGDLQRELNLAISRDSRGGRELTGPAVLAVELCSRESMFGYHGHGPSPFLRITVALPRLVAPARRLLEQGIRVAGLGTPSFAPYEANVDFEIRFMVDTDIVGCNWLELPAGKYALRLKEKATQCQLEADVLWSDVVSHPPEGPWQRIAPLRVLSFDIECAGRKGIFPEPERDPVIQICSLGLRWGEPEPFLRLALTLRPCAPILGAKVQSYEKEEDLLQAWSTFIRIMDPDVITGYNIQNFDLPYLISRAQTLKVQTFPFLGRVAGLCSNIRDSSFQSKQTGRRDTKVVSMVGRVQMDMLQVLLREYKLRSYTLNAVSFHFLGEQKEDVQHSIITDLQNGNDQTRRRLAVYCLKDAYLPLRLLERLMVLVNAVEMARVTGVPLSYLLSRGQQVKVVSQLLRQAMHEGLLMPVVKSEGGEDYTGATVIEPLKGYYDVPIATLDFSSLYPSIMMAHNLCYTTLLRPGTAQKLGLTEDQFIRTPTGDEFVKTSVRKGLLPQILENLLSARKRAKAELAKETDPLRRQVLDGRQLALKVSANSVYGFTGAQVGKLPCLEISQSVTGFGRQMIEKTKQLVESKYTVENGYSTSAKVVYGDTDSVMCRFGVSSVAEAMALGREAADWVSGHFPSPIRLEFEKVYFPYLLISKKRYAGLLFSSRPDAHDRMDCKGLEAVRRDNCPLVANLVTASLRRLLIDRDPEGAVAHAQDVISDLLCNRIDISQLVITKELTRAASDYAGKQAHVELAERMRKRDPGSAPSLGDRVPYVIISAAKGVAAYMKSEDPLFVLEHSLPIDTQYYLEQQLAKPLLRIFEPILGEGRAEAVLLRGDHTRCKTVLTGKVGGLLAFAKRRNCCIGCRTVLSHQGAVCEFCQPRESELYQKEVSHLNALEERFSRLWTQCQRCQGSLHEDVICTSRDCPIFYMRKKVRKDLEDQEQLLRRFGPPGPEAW
# UniProt Q5MIZ7, sequence (Q5MIZ7 whole entry, looked up): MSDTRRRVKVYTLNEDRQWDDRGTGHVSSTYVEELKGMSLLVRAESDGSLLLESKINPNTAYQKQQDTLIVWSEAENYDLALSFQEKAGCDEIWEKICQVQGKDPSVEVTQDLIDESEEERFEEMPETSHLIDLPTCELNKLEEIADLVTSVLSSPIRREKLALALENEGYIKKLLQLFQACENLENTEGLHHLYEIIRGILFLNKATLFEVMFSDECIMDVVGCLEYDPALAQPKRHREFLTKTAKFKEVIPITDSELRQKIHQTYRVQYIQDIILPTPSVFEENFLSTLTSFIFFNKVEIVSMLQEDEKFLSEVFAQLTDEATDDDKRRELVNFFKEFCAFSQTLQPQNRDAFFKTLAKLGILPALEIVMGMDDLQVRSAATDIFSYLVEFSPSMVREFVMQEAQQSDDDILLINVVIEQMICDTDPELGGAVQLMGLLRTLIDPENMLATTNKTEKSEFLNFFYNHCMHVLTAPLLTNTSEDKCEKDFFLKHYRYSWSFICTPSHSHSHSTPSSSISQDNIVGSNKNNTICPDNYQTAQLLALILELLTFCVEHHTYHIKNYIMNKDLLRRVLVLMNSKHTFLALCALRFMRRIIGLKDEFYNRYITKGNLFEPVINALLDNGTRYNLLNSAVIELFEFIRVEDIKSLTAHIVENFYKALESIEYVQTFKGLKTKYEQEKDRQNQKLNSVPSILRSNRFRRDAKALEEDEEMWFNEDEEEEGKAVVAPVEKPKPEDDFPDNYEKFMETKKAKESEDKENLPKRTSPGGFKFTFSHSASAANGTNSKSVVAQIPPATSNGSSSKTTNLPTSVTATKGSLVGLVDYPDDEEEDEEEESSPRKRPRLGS
# UniProt P62136, sequence (P62136 whole entry, looked up): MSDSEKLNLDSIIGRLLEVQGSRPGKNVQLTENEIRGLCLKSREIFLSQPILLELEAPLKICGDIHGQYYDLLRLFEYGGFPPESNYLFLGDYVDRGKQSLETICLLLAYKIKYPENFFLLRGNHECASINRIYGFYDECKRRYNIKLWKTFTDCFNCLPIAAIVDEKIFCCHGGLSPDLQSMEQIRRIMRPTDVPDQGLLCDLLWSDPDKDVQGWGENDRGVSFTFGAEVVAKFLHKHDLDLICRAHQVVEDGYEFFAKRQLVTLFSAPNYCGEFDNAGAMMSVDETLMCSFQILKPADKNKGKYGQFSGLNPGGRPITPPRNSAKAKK
# UniProt P48556, sequence (P48556 whole entry, looked up): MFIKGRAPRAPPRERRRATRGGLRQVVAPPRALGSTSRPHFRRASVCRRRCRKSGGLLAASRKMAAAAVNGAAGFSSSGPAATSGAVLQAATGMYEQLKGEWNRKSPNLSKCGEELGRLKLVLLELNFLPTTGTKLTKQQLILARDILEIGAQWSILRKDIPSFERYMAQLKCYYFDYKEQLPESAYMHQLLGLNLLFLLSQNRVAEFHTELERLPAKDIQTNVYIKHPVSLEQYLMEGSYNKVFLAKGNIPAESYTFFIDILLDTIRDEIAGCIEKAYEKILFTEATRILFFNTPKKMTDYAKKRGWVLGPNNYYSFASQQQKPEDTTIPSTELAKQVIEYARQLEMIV
# UniProt Q9H814, sequence (Q9H814 whole entry, looked up): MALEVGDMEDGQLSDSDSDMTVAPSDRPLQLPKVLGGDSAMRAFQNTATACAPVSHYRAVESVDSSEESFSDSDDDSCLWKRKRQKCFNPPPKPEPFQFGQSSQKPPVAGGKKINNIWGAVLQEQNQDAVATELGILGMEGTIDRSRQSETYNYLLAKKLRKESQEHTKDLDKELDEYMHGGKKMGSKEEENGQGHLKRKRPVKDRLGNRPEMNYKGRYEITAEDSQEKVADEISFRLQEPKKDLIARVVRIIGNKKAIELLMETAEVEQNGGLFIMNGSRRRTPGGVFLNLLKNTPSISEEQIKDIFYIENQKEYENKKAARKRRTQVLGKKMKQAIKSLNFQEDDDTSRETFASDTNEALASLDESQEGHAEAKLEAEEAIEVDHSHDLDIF
Target,log2 fold change (IRAK-1-4 Inhibitor I),log2 fold change (ibrutinib),log2 fold change [1],log2 fold change (ralimetinib),log2 fold change [2],log2 fold change [3],log2 fold change [4],log2 fold change (pinometostat),log2 fold change [5],log2 fold change [6]
PDCD2L (UniProt Q9BRP1),-0.034,-0.006,0.07,0.047,-0.115,0.078,0.042,0.007,0.065,0.041
PPM1G (UniProt O15355),-0.095,-0.102,-0.098,-0.044,-0.17,-0.223,0.088,-0.067,-0.121,-0.002
POLD1 (UniProt P28340),-0.009,0.021,-0.081,-0.02,-0.085,-0.12,0.11,0.024,-0.005,-0.011
PHAX (UniProt Q9H814),0.015,0.027,-0.041,0.002,0.024,-0.16,0.019,0.016,0.071,-0.253 (active)
PRPF4B (UniProt Q13523),-0.126,-0.015,-0.263,-0.001,0.138,-0.029,0.077,0.099,-0.006,-0.209
PTDSS1 (UniProt P48651),-0.146,0.118,0.021,0.029,-0.023,-0.585 (active),0.061,0.212,0.093,0.035
PPP4R3B (UniProt Q5MIZ7),0.027,-0.024,-0.018,-0.014,0.095,-0.069,-0.023,-0.021,0.034,-0.069
PNPLA2 (UniProt Q96AD5),-0.006,0.166,-0.116,-0.009,0.044,-0.184,0.121,-0.018,-0.083,-0.004
PRKAA1 isoform 2 (UniProt Q13131),0.046,-0.006,-0.343 (active),-0.003,-0.009,-0.025,-0.014,-0.014,0.022,0.019
PRKACB isoform 2 (UniProt P22694),-0.007,-0.032,-0.067,-0.035,-0.011,-0.012,0.054,-0.008,-0.034,0.044
POLR2I (UniProt P36954),0.045,0.136,0.425 (active),-0.079,0.035,0.389,0.03,-0.024,0,0.324
PSMD1 (UniProt Q99460),-0.037,-0.022,0.03,0.061,0.009,0.054,-0.254 (active),0.023,0.028,-0.004
PDSS2 (UniProt Q86YH6),0.1,0.074,0.058,-0.059,-0.089,-0.085,0.054,-0.017,-0.438 (active),-0.022
PSMD8 (UniProt P48556),-0.058,-0.033,0.076,-0.012,0.022,0.016,-0.194,0.031,0.051,-0.014
PPP1CA (UniProt P62136),0.041,-0.02,-0.018,-0.012,0.007,0.015,0.009,-0.071,-0.013,-0.007
